Data reported in PubChem BioAssay AID504725 (Broad Institute, 2011).
Measured potencies and affinities stand elsewhere. Active and inactive are the calls of the source. No rule for the calls is given here.

The molecules below were run against KSHV LANA C-terminal domain (residues 932-1162) binding to LBS DNA (UniProt O40947) (assay: inhibitors of C-LANA binding to LBS DNA, dose response, biochemical, fluorescence polarization, cherry-picked samples (AID 504725)). Details: MBP-C-LANA / FAM-LBS DNA fluorescence polarization, percent change from plate compound-well median; series mostly up to 35 µM; activity change, negative = inhibition: at the top concentration.

Activity change, negative = inhibition, inactive:
Oc1[nH]c2ccccc2c1N=Nc1ccccc1F 16.6%
CCN(CC)C(=S)SC1CCCCN(C(=O)c2ccccc2)C1=O (centres undefined) 0.524%
CC(C)CC(=O)Nc1nnc(CSCc2ccc(F)cc2)s1 -0.834%
O=C(Nc1ccc(Br)cn1)c1cccc2ccccc12 3.91%
CCCn1c(SCC(=O)NCc2cccs2)nc2c1c(=O)n(C)c(=O)n2C 1.8%
CC(C)c1ccc(CNc2ccc([N+](=O)[O-])cn2)cc1 -0.75%
Cc1cc(Cl)ccc1N1C(=O)CC(NNC(=O)c2cccnc2)C1=O (centres undefined) -4.69%
CSC(=NS(=O)(=O)c1ccc(N)cc1)NS(=O)(=O)c1cccs1 -0.26%
Cc1ccc(N2CC(C(=O)Nc3nnc(SCC(=O)Nc4nc(C)cs4)s3)CC2=O)cc1 (centres undefined) -1.12%
O=C(Nc1cc(Cl)ccc1-n1cncn1)c1cccs1 2.42%
CCN(CC(=O)Nc1ccc(OC)cc1)C(=O)c1cc([N+](=O)[O-])ccc1N1CCOCC1 1.06%
CCOC(=O)C1C2C=CC3(CN(c4cccc(Cl)c4)C(=O)C13)O2 (centres undefined) -3.47%
Nc1ccc(C(=O)Nc2ccc3c(O)cc(S(=O)(=O)O)cc3c2)cc1 -11.2%
CC(Sc1nc2ccccc2s1)C(=O)Nc1nnc(C(C)C)s1 (centres undefined) -11.3%
Cc1cnc(NC(=O)Cc2c[nH]c3ccccc23)s1 1.63%
COc1ccc(-c2cnc3n2CCCCC3)cc1 0.703%
O=c1[nH][nH]cc1C=Nc1ccc(Cl)cc1Cl 0.414%
CCOC(=O)C1=C(O)/C(=C/c2cc(C)n(-c3ccccc3)c2C)N=C1C -2.16%
COc1cc(C(=S)N2CCN(c3cccc(Cl)c3)CC2)ccc1O 0.458%
